In PubChem BioAssay (Tox21):
The source made the active and inactive calls. Calls follow the shape of the dose curve; as a rule, active = well fitted curve in the direction sought with a large enough effect in the repeat runs; inconclusive = weak or mixed curves; inactive = flat fitted curve, though single readings scatter.

Assay: qHTS assay to test for compound auto fluorescence at 590 nm (red) in HEK293 cells (AID 720679)
Settings: red autofluorescence 540/590 nm; series mostly up to 91.3 µM
Excerpt: National Center for Advancing Translational Sciences [NCATS]
NIH Chemical Genomics Center [NCGC]
U.S. Environmental Protection Agency [EPA]
National Institutes of Environmental Health Sciences [NIEHS]
National Toxicology Program [NTP]
U.S. Food and Drug Administration [FDA]
Compound auto fluorescence often interferes with screening of the compound library against various biological targets and signaling pathways. Some of these compounds may have fluorophoric properties. Such properties may interfere with the assay outputs resulting in false positives and/or negatives. To decrease such complications and ensure the compound activities are relevant in terms of biological response, the Tox21 10K compound library was screened for auto fluorescence.
From the fluorophores used as reporter signals in our screening assays, the auto fluorescence equivalencies of compounds against three fluorophores have been evaluated: Triamterene, Fluorescein and Rose Bengal sodium for blue, green and red fluorescence, respectively. The fluorescence intensities were measured using Excitation/Emission wavelengths at 405/460nm, 485/535nm and 540/590nm for blue, green and red labels, respectively. This assay includes the red fluorescence data.
Tox21 Assay Protocol Summary:
2,000 HEK293 cells in 5 uL of culture medium containing 10% dialyzed FBS per well were dispensed into black wall/clear bottom 1536-well plates using a Multidrop Combi Dispenser (Thermo Scientific). The assay plates were incubated for 4-5 hr at 37C to allow cell attachment to the well bottom, followed by the transfer of 23 nL compound or DMSO vehicle by a pintool work station (Kalypsys, San Diego, CA). After the assay plates were incubated overnight at 37C and 5% CO2, fluorescence intensities in the assay plates were measured by an Envision (PerkinElmer, Shelton, CT) plate reader using three labels for measuring blue, green and red fluorescence at […] 460, 535 and 590nm respectively.

SMILES | outcome
Nc1ccc(N)cc1 | inactive
C=CC(=O)OCCCCCC(C)C | inactive
COP(=S)(OC)SCN1C(=O)c2ccccc2C1=O | inactive
OCCCCO | inactive
C=CCN=C=S | inactive
C=CC#N | inactive
Cc1ccc(N=C=O)cc1N=C=O | inactive
N#CN=C(N)N | inactive
CCNc1nc(Cl)nc(NC(C)C)n1 | inactive
Cc1cccc(N)c1 | inactive
OCc1ccco1 | inactive
CNC(=O)O/N=C/C(C)(C)S(C)(=O)=O | inactive
C[C@]12CC[C@H](O)CC1=CC[C@@H]1[C@@H]2CC[C@]2(C)C(=O)CC[C@@H]12 | inactive
Cc1ccc(O)c(C)c1 | inactive
Cl[C@H]1OCCO[C@@H]1Cl | inactive
[N-]=[N+]=CC(=O)OC[C@H](N)C(=O)O | inactive
C[C@H]1C(=O)O[C@@H]2CCN3CC=C(COC(=O)[C@](C)(O)[C@]1(C)O)[C@H]23 | inactive
CC12CC1(C)C(=O)N(c1cc(Cl)cc(Cl)c1)C2=O (stereo not given) | inactive
Cc1cc(Cl)ccc1OC(C)C(=O)O (stereo not given) | inactive
N#Cc1ccccn1 | inactive

SMILES | outcome
COP(=S)(OC)Oc1ccc(SC)c(C)c1 | inactive
CC[N+](=O)[O-] | inactive
CC(C)(C)C(=O)CCl | inactive
O=[N+]([O-])c1cc([As](=O)(O)O)ccc1O | inactive
N#Cc1cccc(C#N)c1 | inactive
OCC(O)CCl (stereo not given) | inactive
ClC(Cl)c1ccccc1 | inactive
O=C/C=C/c1ccccc1 | inactive
O=C(O)C(Br)Br | inactive
O=P1(NCCCl)OCCCN1CCCl (stereo not given) | inactive
C=C(C)C(=O)OCC(CC)CCCC (stereo not given) | inactive
CNC(=O)O/N=C(\SC)C(=O)N(C)C | inactive
CCOc1ccc(N)cc1 | inactive
Cc1cccc(N)c1C | inactive
CSc1nnc(C(C)(C)C)c(=O)n1N | inactive
CC(C)CCCCCCOC(=O)c1ccccc1C(=O)OCCCCCCC(C)C | inactive
CN(C)CCC#N | inactive
CCCOC(=O)c1ccccc1C(=O)OCCC | inactive
Cc1cccc(C)c1N | inactive
COC(=O)Nc1cccc(OC(=O)Nc2cccc(C)c2)c1 | inactive
